# In PubChem BioAssay AID493240 (Broad Institute, 2011):
# The whole screen tested about 1,300 compounds, of which about 270 (21%) were called active. No rule for the calls is given here. These entries were drawn from the full list. Potency and affinity values are given separately.
# Test: cytotoxicity in parental SK-MEL-5 melanoma cells – cell-based, CellTiter-Glo, cherry-picked, set 3, orthogonal assay for MITF inhibitor project, dose response (AID 493240)
# Conditions: SK-MEL-5 viability, ATP luminescence (CellTiter-Glo), 24 h; series mostly up to 35 µM; activity change, negative = viability loss: at the top concentration
row,SMILES,"activity change, negative = viability loss"
1,Cc1occc1C(=O)N/N=C/c1ccc(OCc2ccccc2)cc1,-5.87% (inactive)
2,CC(=O)SC(C[N+](=O)[O-])c1cn(C(C)=O)c2ccccc12 (stereo unspecified),-40.4% (inactive)
3,Cc1ccc(-c2cn3nc(C)c(C)nc3n2)cc1,-31.4% (inactive)
4,O=C(Nc1ccc(-c2nc3ncccc3o2)cc1)c1ccc([N+](=O)[O-])o1,-4.62% (inactive)
5,NC(=O)c1cc([N+](=O)[O-])ccc1NCc1ccc(N)cc1,3.12% (inactive)
6,COc1ccc(-c2csc(Nc3ccccn3)n2)cc1OC,-13.8% (inactive)
7,CC1CCN(C(=O)c2cc3ccccc3o2)CC1,-11.1% (inactive)
8,c1ccc(-c2cn3nc4c(nc3n2)CCCC4)cc1,-35.1% (inactive)
9,Cc1ccc(S(=O)(=O)CC(CN2CCCCC2)N2CCCCC2)cc1 (stereo unspecified),-2.19% (inactive)
10,O=S(=O)(CC(CN1CCCCC1)N1CCCCC1)c1ccc2ccccc2c1 (stereo unspecified),-29.1% (inactive)
11,O=C(Nc1ccccc1F)C(=O)Nc1cccc2ccccc12,-13.7% (inactive)
12,c1ccc(-n2ncc3c(NCc4cccs4)ncnc32)cc1,-8.94% (inactive)
13,COc1cccc(/C=N/Nc2ncnc3c2ncn3Cc2ccccc2)c1O,-8.13% (inactive)
14,COc1cccc(C(=O)Nc2ccc3c(cc2=O)[C@@H](NC(C)=O)CCc2cc(OC)c(OC)c(OC)c2-3)c1,-14.7% (inactive)
15,CCc1nc2oc3ccc(C)cc3c(=O)c2cc1C(=O)OC,-4.95% (inactive)
16,Cc1cc(C(=O)O/N=C(\N)c2ccncc2)ccc1[N+](=O)[O-],-0.835% (inactive)
17,O=C(COC(=O)c1ccc(F)c([N+](=O)[O-])c1)NC(=O)NCc1ccccc1,-12% (inactive)
18,O=C(COC(=O)c1ccccc1C(=O)c1ccc(Cl)c([N+](=O)[O-])c1)NC1CC1,-33.4% (inactive)
19,CCCNC(=O)COC(=O)c1ccccc1C(=O)c1ccc(Cl)c([N+](=O)[O-])c1,-47.9% (inactive)
20,CCC(=O)Nc1cc(C(=O)OCC(=O)c2ccccc2Cl)ccc1C,-6.58% (inactive)
21,CNC(=O)COC(=O)c1ccccc1C(=O)c1ccc(Cl)c([N+](=O)[O-])c1,-28% (inactive)
22,CC(=O)OCCNc1cc(Sc2nc3ccccc3[nH]2)c2nonc2c1[N+](=O)[O-],-20.1% (inactive)
23,CNc1oc(/C=C/c2cccc(OC)c2)nc1C#N,7.1% (inactive)
24,Cc1ccc2oc(Nc3nc(C)c(C)c(C)n3)nc2c1,-0.374% (inactive)

row,SMILES,"activity change, negative = viability loss"
1,Cc1ccc2nc(-c3cccnc3)oc2c1,-8.52% (inactive)
2,CC(C)c1ccc(/C=N/Nc2ccc(C(=O)O)cc2)cc1,11.1% (inactive)
3,O=C(NCc1csc(-c2cccs2)n1)C1CCC1,2.31% (inactive)
4,CCOc1ccc2nc(NC(=O)Cc3cccs3)sc2c1,-1.45% (inactive)
5,CC(C)S(=O)(=O)c1csc(C(=O)Nc2ccc(F)cc2)c1N,-19% (inactive)
6,C=CCn1c(C)cc(C2=NNC(=NC(C)(C)C)SC2)c1C,-28.7% (inactive)
7,C=CCN=C1NN=C(c2ccc3c(c2)OCCO3)CS1,-45.7% (inactive)
8,O=C(NC1CC1)C1CCN(S(=O)(=O)c2ccc(Cl)c([N+](=O)[O-])c2)CC1,-1.24% (inactive)
9,CC(C)CN=C(NS(=O)(=O)c1ccccc1)C(Cl)(Cl)Cl,-28.7% (inactive)
10,O=C(CN1CCCCC1)Nc1scc2c1c(=O)oc1ccccc12,0.369% (inactive)
11,CC(C)C(=O)N1CCN(c2ccc(NC(=O)c3ccc([N+](=O)[O-])o3)cc2)CC1,-42.2% (inactive)
12,CN1CCN(c2ccccc2NC(=O)c2ccc([N+](=O)[O-])o2)CC1,-4.86% (inactive)
13,CCN1CCN(/C=N/c2nc3c(s2)CCCC3)CC1,-8.69% (inactive)
14,Oc1ccc(-c2nnc(SCC3CCCCC3)o2)cc1,-5.4% (inactive)
15,CC(=NNC(=S)N1CCN(c2ccccn2)CC1)c1nccs1,-39.7% (inactive)
16,COc1ccc(C(=O)CN2Cc3ccccc3C2=N)cc1,-13.8% (inactive)
17,O=C1CN(c2ccccc2)C(=S)N1C(=O)c1ccc(Br)cc1,6.2% (inactive)
18,O=C(COC(=O)CCN1C(=O)/C(=C\C=C\c2ccccc2)SC1=S)Nc1cc(F)ccc1F,0.284% (inactive)
19,COc1cc(C(=O)Oc2c(CN3CCOCC3)cc(Cl)c3cccnc23)cc(OC)c1OC,-33.5% (inactive)
20,C/C(=N\NC(=O)COc1ccccc1-c1ccccc1)c1ccccn1,-47.2% (inactive)
21,CCOC(=O)COc1ccc2ccccc2c1/C=C/[N+](=O)[O-],-38.9% (inactive)
22,O=C(/C=C/c1ccc([N+](=O)[O-])s1)N1CCCCC1,-26.5% (inactive)
23,O=C(Nc1ccc(Cl)cc1)N1CC=CCC1,-1.58% (inactive)
24,NC(=O)c1c(NC(=O)c2cccnc2)sc2c1CCCCC2,-3.25% (inactive)

row,SMILES,"activity change, negative = viability loss"
1,O=C(N/N=C/c1cc([N+](=O)[O-])ccc1N1CCNCC1)c1ccc([N+](=O)[O-])cc1,-29.8% (inactive)
2,OCC1CCCC(n2cnc3c(=S)nc[nH]c32)O1 (stereo unspecified),-4.77% (inactive)
3,CN(C)CCNC(=O)COc1ccc(C23CC4CC(CC(C4)C2)C3)cc1,-36.2% (inactive)
4,O=C(CSc1ccc(Cl)cc1)NC1CCCC1,-14% (inactive)
5,N#CC1=C(c2ccccc2)/C(=C/c2ccccc2)OC1=O,-34.2% (inactive)
6,Cc1cc(C=C2C(=O)c3ccccc3C2=O)c(C)n1-c1ccccc1,-6.83% (inactive)
7,Cc1ccccc1-n1ncc2c([N+](=O)[O-])cc([N+](=O)[O-])cc21,-17.4% (inactive)
8,Cc1cc2oc(=O)cc(C)c2cc1NC(=O)CCC(=O)O,-30.1% (inactive)
9,Cn1c(SC2=CS(=O)(=O)c3ccccc32)nc2ccccc21,-9.44% (inactive)
10,COc1ccc(C(=O)NC(=O)Nc2cc(C)ccn2)cc1,-15.4% (inactive)
11,Cc1cnn(C(=S)NCCc2ccccc2)c1,-4.11% (inactive)
12,Cc1cc(NCCCn2ccnc2)n2ncc(-c3ccccc3)c2n1,-21.5% (inactive)
13,COc1ccc(C(=O)N/N=C/c2cc(Br)ccc2O)cc1OC,-25.9% (inactive)
14,CC(=O)c1ccc(N/C=C/C(=O)c2ccc(Br)cc2)cc1,-19.5% (inactive)
15,CCOc1cc(/C=C(/C#N)c2ccc(Cl)cc2)cc(Cl)c1OCC(=O)O,8.64% (inactive)
16,O=[N+]([O-])c1ccc(N/N=C/C=C/c2ccco2)cc1,-14.3% (inactive)
17,CCC(=O)N1CCN(c2ccc(NC(=O)c3ccc([N+](=O)[O-])o3)cc2)CC1,-41.1% (inactive)
18,Cc1ccccc1C(=O)N1CCN(c2ccc(NC(=O)c3ccc([N+](=O)[O-])o3)cc2)CC1,-48.9% (inactive)
19,O=C(Nc1ccc(N2CCN(C(=O)c3ccc(Cl)cc3)CC2)cc1)c1ccc([N+](=O)[O-])o1,-47.7% (inactive)
20,CS(=O)(=O)N1CCN(c2ccc(NC(=O)c3ccc([N+](=O)[O-])o3)cc2)CC1,-16% (inactive)
21,CC(C)(C)c1ccc(C(=O)Nc2ccc(CC(=O)O)cc2)o1,-1.2% (inactive)
22,Cn1c(COc2ccccc2Br)nc2ccccc21,-8.98% (inactive)
23,C[C@H]1CCC[C@]2(C)C[C@H]3OC(=O)C(CN4CCCCCC4)[C@H]3C=C12 (stereo partly specified),16.4% (inactive)
